Experimental findings from PubChem BioAssay (NCATS) are described below.

The structures appear in SMILES notation. Inconclusive results are not listed. Active and inactive are the calls of the source. Calls come from the whole dose curve; as a rule, active = well fitted inhibition curve with a large enough effect; inconclusive = small, poorly fitted or top-dose-only effect; inactive = no such curve, though single readings can be large or run the other way.

The assay is described as follows: qHTS assay for measurement of the activity of small molecule inhibitors on Zika virus induced Caspase-3 activity in human iPSC derived neural progenitor cells (hNPCs) (AID 1224857). Note: nearly all actives have a fitted effect of over 65% in size. As to conditions: hNPCs ZIKV-induced caspase-3/7, Caspase-Glo luminescence, 6 h; series mostly up to 45.7 µM. The source says:
National Center for Advancing Translational Sciences [NCATS]
Johns Hopkins University School of Medicine
Increase in the Caspase-3 activity indicates an activation of apoptosis cell death pathway caused by Zika virus infection in certain types of neuronal cells including human neural progenitor cells (hNPCs), astrocytes, and astrocytoma cell line (SNB-19). This cell-based caspase-3 activity assay measures the increased caspase-3 activity in the human iPSC derived neural progenitor cells (hNPCs) after a 6-hour Zika virus infection with a luminescence readout. A decrease in the luminescence signal in this assay by small molecule treatment indicates an inhibitory effect of that small molecule on the Zika virus induced caspase-3 activity that may correlate with its effect on reduction of Zika virus caused cell death.
The medium for hNPCs consists of DMEM/F12, N2 supplement (ThermoFisher, Cat.# 17502048), NEAA (ThermoFisher, Cat. # 11140050), 2 ug/ml heparin, 2 uM cyclopamine, and B27 (ThermoFisher, Cat. # 17504044). A Caspase-Glo 3/7 assay kit (catalog number G8092; Promega, Madison, WI) was used to detect caspase-3 activity induced by Zika virus infection in human cells. The reagent mixture was reconstituted as described in the protocol from the manufacturer. Polystyrene tissue culture treated and PDL coated white plates were obtained from Greiner Bio-One (Monroe, NC). Cells were seeded in 384- or 1536-well assay plates and cultured at 37 C with 5% CO2 for 16 to 20 hours. The typical cell seeding density in the 1536-well plate assay is 350 cells/well in 3 ul medium for hNPCs in tissue culture treated plates. Compounds were added to cells and incubated for one hour before addition of ZIKV solution to cells (2 FFU/cell). After incubation at 37 C with 5% CO2 for 6 hours, the reagent mixture of Caspase-Glo 3/7 assay kit was added to each well, followed by incubation at room temperature for 30 minutes. The luminescence intensity of the assay plates was measured using a ViewLux plate reader (PerkinElmer). Data were normalized by using the cell-containing wells without ZIKV as a negative control (0% induction of caspase 3/7 activity) and wells containing ZIKV infected cells (Caspase-3 activity induced) as a positive control (100% induction of caspase 3 activity). The percentage inhibitions of the increased Caspase-3 activity by small molecule inhibitors were then calculated.
Background: qHTS replaces the single test concentration by a dilution series.
For `Cc1nc2c([nH]1)c(=O)n(C)c(=O)n2Cc1ccco1`, the result was inactive. On to `CC(=O)[C@@]1(O)CC[C@H]2[C@@H]3CCC4=CC(=O)CC[C@]4(C)[C@H]3CC[C@@]21C`, for which the compound was classed as inactive. As to `CN1C[C@H](C(=O)N[C@]2(C)O[C@@]3(O)[C@@H]4CCCN4C(=O)[C@H](Cc4ccccc4)N3C2=O)C[C@@H]2c3cccc4[nH]cc(c34)C[C@H]21`, the outcome was inactive.

Regarding `CCn1ccnc1CC1COc2ccccc2O1` (stereo not given), the result was inactive. The same measure for `C[C@]12CC[C@@H]3c4ccc(O)cc4C[C@@H](CCCCCCCCCS(=O)CCCC(F)(F)C(F)(F)F)[C@H]3[C@@H]1CC[C@@H]2O` (stereo not given in full): “inactive”; for `CCc1c(C)[nH]c2c1C(=O)C(CN1CCOCC1)CC2` (stereo not given): “inactive”.

On to `CCCCNc1c(C(=O)OCC)c(C)nc2c1cnn2CC`, for which the compound was classed as inactive. As for `OCCN1CCN(CCCN2c3ccccc3C=Cc3ccccc32)CC1`, the outcome was inactive.

Turning to `C[C@H](CS)C(=O)N1CCC[C@H]1C(=O)O`, the outcome was inactive. With `NCCCNCCSP(=O)(O)O` the entry was “inactive”. Turning to `CC[N+](C)(C)c1cccc(O)c1`, the compound was called inactive. Regarding `Brc1c(NC2=NCCN2)ccc2nccnc12`, the outcome was inactive. As to `CCN(CC)CCNC(=O)c1cc(S(C)(=O)=O)ccc1OC`, the compound was called inactive.

On to `CCCOc1ccccc1-c1nc2n[nH]nc2c(=O)[nH]1`, for which the compound was classed as inactive. Turning to `CC(C)(Oc1ccc(CCNC(=O)c2ccc(Cl)cc2)cc1)C(=O)O`, the outcome was inactive. For the compound `COCCc1ccc(OCC(O)CNC(C)C)cc1` (stereo not given), the result was inactive. Turning to `CCCCCN(CCCCC)C(=O)C(CCC(=O)O)NC(=O)c1ccc(Cl)c(Cl)c1` (stereo not given), the result was inactive. Consider `CCN1CCc2nc(N)oc2CC1`, for which the call was inactive. With `CCCNC(C)C(=O)Nc1ccccc1C` (stereo not given), the result was inactive. `c1ccc2c(c1)CCCC2C1=NCCN1` (stereo not given): the compound was called inactive. For `N[C@@H](COP(=O)(O)O)C(=O)O`, the outcome was inactive. Take `CN(C)CCN(Cc1cccs1)c1ccccn1`: the call was inactive.

`CC(C)[N+](C)(CCOC(=O)C1c2ccccc2Oc2ccccc21)C(C)C`: the result was inactive.

Turning to `CC(=O)[C@]1(O)Cc2c(O)c3c(c(O)c2[C@@H](O[C@H]2C[C@H](N)[C@H](O)[C@H](C)O2)C1)C(=O)c1ccccc1C3=O`, the compound was classed as inactive. Regarding `CCc1cccc(N(C)C(N)=Nc2cccc3ccccc23)c1`, the call was inactive. For the compound `CN1CCN(C2=Nc3ccccc3Oc3ccc(Cl)cc32)CC1`, the result was inactive.

Take `CC(=O)OCC1=C(C(=O)O)N2C(=O)[C@@H](NC(=O)Cc3cccs3)[C@H]2SC1`: the result was inactive.

On to `NC(N)=NC(=O)Cc1c(Cl)cccc1Cl`, for which the call was inactive. `Nc1c2c(nc3ccccc13)CCCC2O` (stereo not given): the result was inactive. Turning to `CN(C)C(=O)Oc1ccc[n+](C)c1`, the outcome was inactive. Turning to `Nc1ncn([C@@H]2O[C@H](CO)[C@@H](O)[C@H]2O)c(=O)n1`, the compound was called inactive. Regarding `Cc1nc2sccn2c(=O)c1CCN1CCC(=C(c2ccc(F)cc2)c2ccc(F)cc2)CC1`, the compound was classed as inactive. In the case of `CN/C(=C\[N+](=O)[O-])NCCSCc1ccc(CN(C)C)o1`, the compound was classed as inactive.

For `COc1ccc2c(c1OC)C(=O)O[C@@H]2[C@H]1c2c(cc3c(c2OC)OCO3)CCN1C`, the compound was classed as inactive. In the case of `NC1=NCC2c3ccccc3Cc3ccccc3N12` (stereo not given), the compound was classed as inactive. Take `CN=C(NC#N)NCCSCc1nc[nH]c1C`: the result was inactive. On to `CNCCC(Oc1ccccc1OC)c1ccccc1` (stereo not given), for which the compound was classed as inactive. For `NC(=O)c1cn(Cc2c(F)cccc2F)nn1`, the outcome was inactive.

Consider `FC(F)(F)c1ccccc1-n1ccnc1`, for which the compound was classed as inactive. Regarding `Cc1cccc(C)c1NC(=O)C(C)N` (stereo not given), the call was inactive.
